Screening data as filed in PubChem BioAssay.
Sampled rows, rich in hits. Any-hit rate of the full collection: about 4.5%.
Rtt109 HAT inh – C. albicans Rtt109 histone acetyltransferase inhibition; 330,000 compounds, 0.16% hits; purified Rtt109/Vps75, ThioGlo CoA-SH fluorescence, 4 h; Q5AAJ8; inhibition, % at 34.9 µM; AID 540336;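 active = inhibition of at least 50% in every replicate; inconclusive = best replicate reaches 50% inhibition but some replicates fall short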
Efflux pump inh – inhibitors of Candida antifungal efflux pumps expressed in yeast | S. cerevisiae Candida pump triplex, Nile Red efflux | inhibition, % at 10 µM | 330,000 compounds, 0.44% hits | AID 485275;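 active = plate passing quality check with inhibition over a set limit, or well fluorescence over plate mean plus 4 SD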;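 also: Nile Red retained in pooled yeast measured as flow cytometry median fluorescence; 0% = buffer negative control and 100% = Enniatin B positive control; higher means more Nile Red kept so more efflux inhibition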
HDAC3 inhib – blocks human histone deacetylase 3. recombinant HDAC3, fluorogenic peptide/trypsin coupled, fluorescence. inhibition, % at 8.3 µM. 320,000 compounds, 0.15% hits. AID 2718; in the data active = inhibition above about 26%, passing the limit was not always enough; inconclusive = no clear call, values can overlap the other calls
ALR H2O2 inh – inhibitors of human sulfhydryl oxidase ALR. AID 485317. 290,000 compounds, 3.8% hits. inhibition, % (test concentration not listed). purified ALR, DTT oxidation, H2O2 HRP-luminol luminescence;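 active = mean replicate inhibition above about 79%, with every replicate also reaching it, limit read from the data; inconclusive = only one of the two criteria met; inactive = mean below limit and not every replicate reaching it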
Rce1 inhib – blocks yeast Ras-converting enzyme. Q03530. yeast membranes, quenched prenylated peptide cleavage fluorescence. calls only. 290,000 compounds, 0.27% hits;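 active = fall in fluorescence gain of 50% or more versus controls, with final raw signal at or below 3038400; inconclusive = same 50% fall but final raw signal above 3038400; inactive = fall in fluorescence gain under 50%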;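 also: plate controls were neutral control wells for no effect and wells lacking membranes for full effect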
GRK2 inh – blocks RNA aptamer binding to human GRK2. P25098. bead flow cytometry, FAM-aptamer displacement from GRK2. inhibition of aptamer binding, % at 10 µM. 330,000 compounds, 0.59% hits;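 active = inhibition of aptamer binding above 40%, roughly 3 SD of noise, on plates passing a quality check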;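 also: median bead fluorescence of bound FAM aptamer so fluorescent compounds give negative values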
Target sequence (P25098 whole entry, looked up): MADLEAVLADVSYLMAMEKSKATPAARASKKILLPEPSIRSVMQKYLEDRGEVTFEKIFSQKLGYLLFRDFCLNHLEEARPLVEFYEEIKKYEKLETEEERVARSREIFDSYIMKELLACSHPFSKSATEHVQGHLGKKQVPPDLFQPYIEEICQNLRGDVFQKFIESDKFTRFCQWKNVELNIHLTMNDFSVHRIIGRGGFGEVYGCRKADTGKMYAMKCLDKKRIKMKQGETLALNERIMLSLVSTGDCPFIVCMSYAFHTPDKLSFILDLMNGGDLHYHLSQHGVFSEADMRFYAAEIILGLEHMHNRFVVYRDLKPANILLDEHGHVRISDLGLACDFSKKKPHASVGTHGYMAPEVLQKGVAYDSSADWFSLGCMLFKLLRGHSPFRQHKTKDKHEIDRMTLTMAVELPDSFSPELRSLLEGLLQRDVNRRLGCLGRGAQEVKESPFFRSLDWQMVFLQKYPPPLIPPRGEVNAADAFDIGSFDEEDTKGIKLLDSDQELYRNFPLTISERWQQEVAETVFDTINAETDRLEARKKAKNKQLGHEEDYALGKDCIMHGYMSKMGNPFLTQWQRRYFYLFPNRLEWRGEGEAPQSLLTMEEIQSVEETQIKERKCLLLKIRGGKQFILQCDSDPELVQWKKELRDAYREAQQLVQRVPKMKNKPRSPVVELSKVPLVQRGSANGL
Active calls of the source: *; i = inactive; ? = inconclusive; . = no result given; + = active, no number; ! = not active in a repeat.

SMILES	Rtt109 HAT inh	Efflux pump inh	HDAC3 inhib	ALR H2O2 inh	Rce1 inhib	GRK2 inh
COc1nccc(NCc2ccccc2)c1C#N	.	-0.2	-1.0	-5.9	i	3.0
CC(=O)c1cccc(NS(=O)(=O)c2c(C(=O)N3CCOCC3)c(C)n(C)c2C)c1	-2.3	-0.1	-2.6	-5.5	i	0.0
CCOc1cc(/C=N/O)ccc1OCc1ccc(C)cc1	-0.8	0.1	1.4	98.0*	i	3.0
CN(C)c1ccc(N2C(=O)CC(Nc3ccc(N4CCOCC4)cc3)C2=O)cc1 (stereo not drawn)	-1.7	0.0	-6.3	63.0	i	0.0
COc1cccc(CNc2ccc(S(=O)(=O)Nc3nccs3)cc2)c1O	-6.6	0.3	5.3	93.1*	i	2.0
CC1CN=C(NC(=O)c2cccc([N+](=O)[O-])c2)S1 (stereo not drawn)	-0.5	-0.1	4.5	.	i	0.0
O=S(=O)(c1ccc(NC(=S)N/N=C/c2ccc(O)c(O)c2)cc1)N1CCOCC1	-10.6	0.0	0.8	98.8*	i	0.0
O=C(c1cc(-c2ccc(O)cc2)on1)N1CCN(c2ccccc2)CC1	3.1	-0.1	6.1	81.3*	i	0.0
Cc1cccc(C(=O)NCC(=O)OC(C)C(=O)Nc2ccc(Cl)cn2)c1 (stereo not drawn)	-1.0	-0.1	-8.0	2.6	i	0.0
Cn1nc(-c2ccccc2)cc1NS(=O)(=O)c1ccccc1	-9.9	-0.1	-2.2	1.0	i	1.0
CCOC(=O)N1CCN(C(=O)CSCC(=O)Nc2nc(-c3ccc(OC)cc3)cs2)CC1	2.6	0.0	1.4	98.6*	i	1.0
COc1ccc(-c2nc(CC(=O)O)cs2)cc1	-8.0	-0.2	.	.	i	0.0
CCCCSCc1ccc(C(=O)O)o1	7.0	0.1	-1.9	-6.8	.	0.0
CCCCN(C(=O)CSc1nc2ccccc2s1)c1c(N)n(CCCC)c(=O)[nH]c1=O	5.5	-0.1	-2.0	98.9*	.	1.0
CCOc1ccc2nc(SC3CC(=O)N(c4ccccc4)C3=O)sc2c1 (stereo not drawn)	-3.7	-0.2	-3.1	5.7	i	0.0
Nn1c(SCC(=O)Nc2ccc(N3CCOCC3)cc2)nnc1-c1cccc(F)c1	2.3	-0.1	0.4	98.7*	.	0.0
O=S1(=O)CC2N=C(N(Cc3ccc(F)cc3Cl)c3ccccc3F)SC2C1 (stereo not drawn)	4.8	0.3	1.6	98.0*	i	0.0
O=C(CSc1nc(=O)n(CCCN2CCOCC2)c2c1CCCC2)Nc1ccc(F)cc1	2.5	0.1	1.5	27.8	i	0.0
CCOc1ccc(OCCOCCN2CCOCC2)cc1	-3.9	0.0	3.7	-2.8	i	3.0
Cc1onc(-c2ccccc2)c1-c1n[nH]c(=S)n1-c1ccc(C(=O)O)cc1	-1.6	-0.1	1.4	88.8*	i	1.0
Nc1nc2ccccc2[nH]1	-0.2	-0.1	1.4	-5.4	i	1.0
CCc1nnc2n1N=C(c1ccc(Br)cc1)CS2	1.4	0.1	0.7	4.7	i	0.0
CCC(Oc1ccccc1)C(=O)Nc1ncc([N+](=O)[O-])s1 (stereo not drawn)	3.9	0.1	6.7	96.7*	i	0.0
COc1cc(/C=N/N=C2\CC3CCC2(C)C3(C)C)ccc1O (stereo not drawn)	-4.7	0.1	11.7	98.7*	i	1.0
O=C(O)C[C@H](O)C[C@H](O)/C=C/c1c(C2CC2)nc2ccccc2c1-c1ccc(F)cc1	.	.	.	.	i	.
SMILES	Rtt109 HAT inh	Efflux pump inh	HDAC3 inhib	ALR H2O2 inh	Rce1 inhib	GRK2 inh
C/C=C/C(=O)Nc1cccc(C2=NOC3(C2)C[C@H](C(N)=O)N(C(=O)c2ccccc2C(=O)c2ccccc2)C3)c1 (stereo partly drawn)	.	.	.	.	i	.
COc1ccc(-n2nnnc2S(=O)(=O)CC(=O)N2CCCCC2)cc1	-11.9	-0.2	-3.6	97.7*	.	0.0
Cc1nc2cc(C(=O)OCC(=O)NC34CC5CC(CC(C5)C3)C4)ccc2n1-c1ccccc1	-1.3	0.5	-2.6	-1.5	i	41.0*
O=[N+]([O-])c1ccccc1/C=N/n1c(-c2cccnc2)n[nH]c1=S	.	0.0	?	30.9	i	28.0
COc1ccc(N=Nc2c(N)n[nH]c2N)cc1	14.0	-0.1	0.0	77.8*	i	0.0
CCCCOc1cccc(C(=O)Nc2ccc(NC(=O)c3cccs3)cc2)c1	6.0	0.7	-1.1	.	i	1.0
O=C(NC(O)C(=O)c1ccc(F)cc1)c1ccc(F)cc1 (stereo not drawn)	6.8	0.1	-6.2	-5.3	i	2.0
Cc1ccc(-c2nc(-c3cccnc3)sc2CC(=O)O)cc1	-9.1	-0.1	-2.5	99.3*	i	0.0
Cc1cccc(N2CCN(C(=O)c3cn(C)c(=O)c4c3c3ccccc3n4C)CC2)c1C	0.9	0.3	6.7	87.9*	i	3.0
O=C(Oc1ccc(/C=N/n2cnnc2)cc1)c1cccc([N+](=O)[O-])c1	.	-0.1	-0.1	-5.8	i	1.0
COc1cccc(C(=O)NC(=S)Nc2ccc3c4c(cccc24)CC3)c1	6.8	0.1	-2.6	-5.9	i	29.0
CCOc1cc(/C=N/O)ccc1OS(=O)(=O)c1ccc(C)cc1	-6.5	0.1	0.4	36.1	i	0.0
Cc1cccc2nc(CSCc3ccco3)cn12	2.6	-0.1	-2.2	98.0*	i	1.0
CCC1CCCCN1C(=O)c1ccc([N+](=O)[O-])o1 (stereo not drawn)	-9.1	0.0	-1.4	-22.0	i	1.0
Cc1cccc(N2C(=O)C(O)=C(C(=O)c3cccs3)C2c2cccc(Oc3ccccc3)c2)n1 (stereo not drawn)	9.7	-0.1	-2.4	97.8*	i	3.0
O=[N+]([O-])c1ccccc1-c1cc(-c2cc(Cl)ccc2O)n[nH]1	2.6	-0.1	7.1	98.8*	i	0.0
C/C(=N\NC(=O)c1nnn(-c2nonc2N)c1-c1ccccc1)c1ccco1	-4.8	0.0	10.1	-10.5	i	5.0
CN(C)c1ccc(NC(=O)COC(=O)CCC(=O)c2ccc(F)cc2)cc1	4.3	-0.1	-5.2	96.6*	i	0.0
O=C(CN1CCN(C(=O)C2CC2)CC1)Nc1ccc(Cl)cc1F	8.8	.	.	.	.	.
COc1cc(/C=N/n2c(-c3n[nH]c4c3CCC4)n[nH]c2=S)ccc1O	6.7	-0.1	17.0	99.4*	i	3.0
Cc1ccccc1NC(=O)CC(=O)Nc1ccccc1C	-2.6	0.2	-2.2	2.8	i	3.0
COc1cccc2c(SCC(=O)N/N=C/c3ccccc3)cc(C)nc12	5.9	-0.2	-1.4	98.6*	i	0.0
COC(=O)Cn1c(CCC(=O)O)ccc1-c1ccccc1	-28.1	0.1	-4.6	9.3	+	4.0
Cc1ccc(N2C(S)=C(C#N)C(=O)NC2c2cccs2)cc1 (stereo not drawn)	?	-0.1	11.2	29.3	i	0.0
